This passage reports AC50 results from PMC6792352, “Limited Chemical Structural Diversity Found to Modulate Thyroid Hormone Receptor in the Tox21 Chemical Library” (Environmental Health Perspectives, 2019).

The subject of this assay is thyroid hormone receptor (endogenous TRα and TRβ). Also on record: species or system GH3-TRE-Luc (rat pituitary); GH3-TRE-Luc luciferase reporter, antagonist mode against 1 nM T3, loss of signal, qHTS.
The mark [1] stands for this setting: read-out: Average AC50 (uM) GH3-TRE-Antag, antagonist mode, 1 nM T3, no GH3 cytotoxicity hit, Average AC50 (uM) GH3-TRE-Antag, 24 h.
Where [2] appears, read: read-out: Average AC50 (uM) GH3-TRE-Antag, antagonist mode, 1 nM T3, no GH3 cytotoxicity hit.

Structures can show the parent of a compound that is named as a salt. Where two headings read alike, the source gives them in different places.

On to `Nc1c2c(nc3ccccc13)CCCC2` [Tacrine], for which, under setting [1], the AC50 came to 41.7 µM.
As for `CCCCCCCCn1cc[n+](C)c1` [1-Methyl-3-octylimidazolium hexafluorophosphate], under setting [1], the AC50 was determined as 33 µM.
For the molecule `Nc1ccc2cc3ccc(N)cc3nc2c1` [Proflavin hydrochloride], under setting [1], the AC50 was 3.25 µM.
Turning to `CC(C)n1c(/C=C/[C@H](O)C[C@H](O)CC(=O)O)c(-c2ccc(F)cc2)c2ccccc21` (racemic) [Fluvastatin], under setting [1], the AC50 is 45.3 µM.
`Nc1ccc2cc3ccc(N)cc3nc2c1` [Proflavin hemisulfate]: under setting [1], the AC50 worked out at 4.93 µM.
Consider `CCCCCCn1cc[n+](C)c1` [1-Hexyl-3-methylimidazolium bromide], for which the concentration at half-maximal activity (AC50) under setting [1] was found to be 47.7 µM.
For the molecule `Brc1cc(-c2ccc(Br)c(Br)c2Br)cc(Br)c1Br` [Polybrominated biphenyls (PBB)], the AC50 under setting [2] was 51.8 µM.
As to `O=C1OC(OC(=O)c2cccnc2Nc2cccc(C(F)(F)F)c2)c2ccccc21` (stereo not drawn) [Talniflumate], under setting [2], the concentration at half-maximal activity (AC50) was 9.92 µM.
Regarding `CO/N=C(/C(=O)OC)c1ccccc1COc1ccccc1C` [Kresoxim-methyl], the AC50 under setting [2] was determined as 3.65 µM.
For the molecule `C=CC[C@]1(O)CC[C@H]2[C@@H]3CCC4=CC(=O)CCC4=C3C=C[C@@]21C` [Altrenogest], the concentration at half-maximal activity (AC50) under setting [2] worked out at 11.8 µM.
Consider `CCCCCCCCCCCCCCCC(=O)O[C@@H]1CC(C)=C(/C=C/C(C)=C/C=C/C(C)=C/C=C/C=C(C)/C=C/C=C(C)/C=C/C2=C(C)C[C@@H](OC(=O)CCCCCCCCCCCCCCC)CC2(C)C)C(C)(C)C1` [Physalien], for which the AC50 under setting [2] was 39.2 µM.
As for `O=C(CCCN1CCC(C(=O)c2ccc(F)cc2)CC1)c1ccc(F)cc1` [Lenperone], under setting [2], the half-maximal activity concentration (AC50) came out at 44.5 µM.

In general, AC50 refers to the concentration giving half of the maximal activity seen.
